Results published in PubChem BioAssay (NCI).
The panel holds about 83,000 compounds, 20% with a hit somewhere; the sample as a whole holds those more often.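 How to read the values: 0–100, growth inhibition (40 = 60% inhibited); 0, no net growth; -100 to 0, cell death (-40 = 40% of starting cells died; -100 = all dead).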 Values without a mark were called inactive. Activity calls are given as the source filed them. Rule for the calls: active = growth percent below 10; inactive = the rest.

Assays:
Assay in all cases: NCI-60 one-dose screen, 48 h (100 = growth as untreated, 0 = no growth, -100 = all killed)
Details in all cases: 10 µM unless noted
NCI-H23 lung = test system: NCI-H23 lung
NCI-H226 lung = test system: NCI-H226 lung
NCI-H322M lung = test system: NCI-H322M lung
HOP-62 NSCLC = test system: HOP-62 NSCLC
NCI-H460 lung = test system: NCI-H460 lung
NCI-H522 lung = test system: NCI-H522 lung
A549/ATCC NSCLC = test system: A549/ATCC NSCLC
786-0 renal = test system: 786-0 renal
COLO 205 colon = test system: COLO 205 colon
DU-145 prostate = test system: DU-145 prostate
MDA-MB-231 breast = test system: MDA-MB-231 breast
SF-268 CNS = test system: SF-268 CNS
SF-295 CNS = test system: SF-295 CNS
SF-539 CNS = test system: SF-539 CNS
UACC-257 melanoma = test system: UACC-257 melanoma
M14 melanoma = test system: M14 melanoma
HCT-15 colon = test system: HCT-15 colon
K-562 leukemia = test system: K-562 leukemia
MALME-3M melanoma = test system: MALME-3M melanoma
RXF 393 renal = test system: RXF 393 renal

Structure (SMILES)	growth (NCI-H23 lung)	growth (NCI-H226 lung)	growth (NCI-H322M lung)	growth (HOP-62 NSCLC)	growth (NCI-H460 lung)	growth (NCI-H522 lung)	growth (A549/ATCC NSCLC)	growth (786-0 renal)	growth (COLO 205 colon) [%]	growth (DU-145 prostate)	growth (MDA-MB-231 breast)	growth (SF-268 CNS)	growth (SF-295 CNS)	growth (SF-539 CNS)	growth (UACC-257 melanoma)	growth (M14 melanoma)	growth (HCT-15 colon) [%]	growth (K-562 leukemia)	growth (MALME-3M melanoma)	growth (RXF 393 renal)
Cc1cc(C)c(OC(=O)CSc2nc3ccccc3c(=O)n2CCc2ccccc2)cc1C	101%	84.8%	89.3%	104%	74.1%	98%	91.9%	105%	96	110%	80.1%	97.1%	87.3%	97.3%	103%	102%	52.7			
Cc1cc(NC(=O)Nc2cccc3ccccc23)no1	92.9%	108%	105%	103%	101%	91%	96.9%	96.4%		118%	112%	108%	103%	97.2%	105%	107%	95.2	92.4%	101%	99.6%
Cc1nn(-c2ccc(Br)cc2)c2nc3c(nc12)C(=O)C(=O)c1ccccc1-3	87.2%	96.9%	104%	91.7%	97.3%	98.3%	100%	102%	89.6	124%	78.7%	101%	97.5%		98.6%	98.2%	90.5		91.2%	111%
CCOc1ccccc1C(=O)OCC(=O)Nc1cccc(S(=O)(=O)N(C)C)c1	101%	100%	124%	94.2%	102%	95.1%	87.8%	109%		115%	110%	122%	160%	100%	93.6%	107%	123	104%	81.5%	64.6%
CCSc1nnc2n(Cc3ccccc3)c(=O)c3c(C)c(C(N)=O)sc3n12	110%	93.8%	102%	101%	109%	96%	97%	105%	121		103%	95.1%	91.4%		100%	112%	97.9		105%	103%
COc1ccc(C(=O)/C=C/c2c(Cl)nc3c(c(C)nn3-c3ccccc3)c2-c2ccc(Br)cc2)cc1	105%	97.3%	109%	104%	106%	98.6%	104%	91.5%	111	112%	105%	103%	103%		108%	100%	102		102%	101%
Cc1ccc(C(C)C)cc1NC(=O)Nc1ccc([N+](=O)[O-])cc1	-32.8% (active)	27.3%	43.2%	-0.0828% (active)	-1.38% (active)	-19.8% (active)	9.96% (active)	8.79% (active)		12.2%	35.6%	29.9%	4.2% (active)	29%	-5.55% (active)	22.3%	10.7	18.2%	6.64% (active)	90.8%
Cc1nn(-c2ccccc2)c(Cl)c1C(CC(=O)c1ccc(Cl)cc1)CC(=O)c1ccc(Cl)cc1	87.2%	88.6%	99%	97.8%	90.1%	71.6%	84.3%	81.8%	98.5	103%	80.5%	91.3%	92.4%		100%	83.9%	86.6		94.7%	92.2%
Cn1[nH]cc(/C=N/C(N)=O)c1=O	104%	111%	124%	111%	109%	121%	106%	99.8%	110		101%		115%	113%	119%	107%	105	103%	121%	
COc1ccc(-c2cn(-c3ccccc3)c(-c3ccccc3)n2)cc1OC	75.7%	62.4%	88.4%	102%	70.5%	75.4%	85.8%	83.7%		-22.9% (active)	73.8%	47.9%	94.7%	79.6%	105%	87%	17.1	14.8%	111%	102%
CCCn1cnc2c1c(=O)n(CCCCC(C)=O)c(=O)n2C	105%	100%	97.4%	101%	103%	113%	95.8%	104%		118%	104%	99.3%	118%	101%	102%	104%	103	90.9%	113%	103%
CN1C(=O)/C(=C/c2nc(-c3cccc(F)c3)n3ccccc23)c2ccccc21	83.7%	84.4%	80.8%	80.7%	56.1%	40%	44.9%	70.7%		82.6%	61.3%	92%	87.4%	71.4%	79.1%	73.1%	93	79.7%	57.6%	66.2%
Cn1c(N)c(N=O)c(=O)[nH]c1=O	104%	106%	112%	103%	107%	91.8%	97.9%	101%		112%	112%	110%	114%	105%	107%	97.9%	112	93.3%	104%	114%
O=C(COC(=O)[C@H](C[Se][Se]C[C@H](NC(=O)c1ccc(Br)cc1F)C(=O)OCC(=O)c1ccc(F)cc1)NC(=O)c1ccc(Br)cc1F)c1ccc(F)cc1	-37.3% (active)	-73.2% (active)	-23.2% (active)	-6.31% (active)	-35.6% (active)	-85.2% (active)	-41.2% (active)	-94.6% (active)		-100% (active)	-82.2% (active)	-74.1% (active)	-65.8% (active)	-98.5% (active)	-50.2% (active)	-64.6% (active)		-1.8% (active)	-64.4% (active)	-99.3% (active)
CCOC(=O)C(C(C)=O)c1nc2sc3cc(Cl)ccc3n2c(=N)c1C#N (configuration not stated)	78.2%	43%	105%	102%	96.1%	95.2%	90.7%	84.5%		109%	62.4%	64.6%	74.7%	99.9%	72.6%	77.8%	122	87.4%	52.5%	50.8%
Cc1c(C(N)=O)sc2c1c(=O)n(Cc1ccccc1)c1nnc(SCC(=O)Nc3ccc(Cl)cc3)n21	57.7%	9.97% (active)	28.9%	-6.06% (active)	-12.3% (active)	17.2%	20.7%	-41.2% (active)	50.7	39.5%	-6.85% (active)	60.1%	49.4%		35.3%	40.5%	82.5		15.8%	38%
O=C(Nc1cccc(-n2cc(-c3ccncc3)c(-c3ccc(O)c(Cl)c3)n2)c1)Nc1ccc(Cl)c(C(F)(F)F)c1	1.11% (active)	20.2%	-17.7% (active)	4.91% (active)	3.16% (active)	-7.92% (active)	-14.8% (active)	-6.01% (active)		4.68% (active)	-34.8% (active)	3.1% (active)	-25.7% (active)	-19.3% (active)	-19.5% (active)	-34% (active)	17.3	4.8% (active)	-24% (active)	-21% (active)
